Source: PubChem BioAssay (NCI)
Compounds without any hit were thinned out: in the full panel of roughly 83,000, 20% have a hit.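 Plates (96-well) were seeded with cells, treated with compound at one concentration, and incubated for 48 hours before percent growth was determined.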 Activity calls are given as the source filed them. Rule for the calls: active = growth percent below 10; inactive = the rest.

Tested on: MDA-MB-468 breast
Test: NCI-60 one-dose screen, 48 h (100 = growth as untreated, 0 = no growth, -100 = all killed)
Conditions: 10 µM unless noted

| SMILES | growth |
| --- | --- |
| Nc1ccc2c(c1)C(=O)NC2=O | 75.4% (inactive) |
| O=C(CCc1nnc(Cn2cncn2)o1)c1nc2ccccc2[nH]1 | 104% (inactive) |
| Cc1cc(=O)[nH]c(NN=C2CCCC2)n1 | 116% (inactive) |
